In PubChem BioAssay (NCI) one finds growth data, which are given here for 36 molecules.

About 83,000 compounds went through this panel and 20% of them were active in at least one assay; those are over-represented in the sample as a whole.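 The test compound was applied at a single concentration to cells in 96-well plates for 48 hours, and percent growth was recorded.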 A number with no mark means an inactive call. Active and inactive are the calls of the source. The calls were made as follows: active = growth percent below 10; inactive = the rest.

This experiment relates to NCI-H226 lung. The experiment is described as follows: NCI-60 one-dose screen, 48 h (100 = growth as untreated, 0 = no growth, -100 = all killed). The conditions noted are these: 10 µM unless noted.
With `CCCc1cc(NC)nc(S(=O)(=O)CC)n1`, the growth is 108%.

Regarding `Cc1ccc(Cl)cc1Nc1nc(C(F)(F)F)ccc1C(=O)N/N=C/c1cccnc1`, the growth is 30.7%.

Turning to `Cc1ccc(/C=C2\CN(C(=O)OC(C)(C)C)C/C(=C\c3ccc(C)cc3)C2=O)cc1`, the growth is 84.9%.

Take `O=C(Nc1cccc([N+](=O)[O-])c1)c1cc2ccccc2cc1O`: the growth is 1.25% (active).

Consider `NC(=O)c1c(NC(=O)c2ccccc2)sc2c1CCC(=O)C2`, for which the growth was 16.2%.

`COc1cc(N2C(=O)[C@H](O)C2c2ccc(SC)cc2)cc(OC)c1OC` (stereo partly specified): the growth was 68.6%.

Take `Cn1cc(-c2nc(-c3c[nH]c4ccncc34)cs2)c2ccccc21`: the growth is 87.6%.

Consider `OCCNCCCOc1ccc2ncnc(Nc3ccc(Oc4cccc(C(F)(F)F)c4)c(Cl)c3)c2c1`, for which the growth was 85.2%.

As for `O=S(=O)(NCCNc1cc(-c2c(-c3cccc(O)c3)nc3sccn23)ccn1)c1ccc(C(F)(F)F)cc1`, the growth is 38.1%.

On to `CCOC(=O)c1nc(Nc2ccc(NC(=O)Nc3ccc(F)cc3)cc2)c2ccccc2n1`, for which the growth is 90.4%.

In the case of `CCN1C(=O)N(CC)C2C1NN=c1s/c(=C\c3cccc([N+](=O)[O-])c3)c(=O)n12` (stereo unspecified), the growth is 58.2%.

Turning to `C#Cc1cccc(Nc2ncnc3ccc(-c4cnc(N)nc4)cc23)c1`, the growth is 53.2%.

On to `CCN(CC)CCSc1nc(-c2ccccc2)c(C#N)c(=O)[nH]1`, for which the growth was 116%.

Turning to `CN1C(=O)/C(=C/c2cn(-c3ccccc3)nc2-c2ccccc2)SC1=S`, the growth is 98.3%.

With `O=C1Nc2ccccc2/C1=C\c1nc(-c2ccccc2)n2ccccc12`, the growth was 91%.

In the case of `COc1ccc(NC(=O)c2sc3nc(C)c(C(=O)/C=C/c4cccc(OC)c4)cc3c2N)cc1`, the growth was 71.8%.

Take `Nc1nc2c([nH]1)c1[nH]c3ccccc3c1c1[nH]c3ccccc3c21`: the growth was 78.3%.

Take `Cc1ccc(-c2nc3nc(-c4ccc(F)cc4)nc(N4CCNCC4)c3o2)cc1`: the growth is 116%.

As for `COc1ccc(OC)c(C(=O)/C=C/c2cc3c(c(OC)c2OC)OCO3)c1`, the growth is 92%.

Regarding `CN1C(=O)/C(=C/c2ccc(C(=O)Nc3ncc(Cc4ccc(Cl)cc4)s3)cc2)SC1=S`, the growth was 71.5%.

In the case of `O=C(OCc1ccc2c(Cl)cc(Cl)c(O)c2n1)n1cncn1`, the growth is 59.1%.

For `C[C@]12C=CC(=O)C=C1CCC1C2[C@@H](O)C[C@@]2(C)C1CC[C@]2(O)C(=O)COC(=O)CCC(=O)O` (stereo partly specified), the growth was 84.6%.

Consider `COc1ccc2c(c1)c(-c1noc(C(=O)c3cn(C)c4ccc(Br)cc34)n1)cn2C`, for which the growth is 93.8%.

For `COc1ccc(/C=N/C2=C(C#N)C(c3cccc(Cl)c3)c3c(ccc4ccccc34)O2)cc1` (stereo unspecified), the growth was 36%.

Turning to `Cc1ccccc1Cn1cnc2ccc(-c3cc(NC(=O)c4ccc(NC5CCN(C)CC5)cc4)n[nH]3)cc21`, the growth was 68%.

As for `O=C1CC(N2C(=O)/C(=C/C(Cl)=C\c3ccc([N+](=O)[O-])cc3)SC2=S)C(=O)N1c1ccc(Cl)cc1` (stereo unspecified), the growth was 95.5%.

Turning to `CCN(CC)CCOc1ccc(-c2c(-c3ccccc3)c(=O)oc3ccccc23)cc1`, the growth was 82.7%.

On to `CCNC(=O)c1[nH]cc(-c2ccccc2)c1-c1cc(OC)c2c(c1OC)OCO2`, for which the growth was 86.9%.

As for `Cc1cc(=O)[nH]c2c(C#N)cnn12`, the growth is 96.4%.

Turning to `COCCn1c(-c2csc(-c3cn(C)c4ccc(OC)cc34)n2)cc2cccnc21`, the growth is 81.3%.

For `COC(=O)[C@]1(C)CCC[C@]2(C)[C@H]3C[C@H]4C(C(C)C)=C[C@]3(CC[C@H]21)[C@H]1[C@@H]4[C@@H](OCCC#N)CC[C@@H]1OCCC#N`, the growth was 46.1%.

As for `O=C(NCCCCNC(=O)OCc1ccc2c(Cl)cc(Cl)c(O)c2n1)OCc1ccc2c(Cl)cc(Cl)c(O)c2n1`, the growth is 8.33% (active).

`COC(=O)c1c2c(c(C)[n+]([O-])c1C)C(=O)C=C(NCc1ccc(Br)cc1)C2=O`: the growth is -42.9% (active).

In the case of `CCCCCCNC(=O)Oc1ccc(/C(=C(/C)Cc2ccc(OC)cc2)c2ccc(OCCCN(C)C)cc2)cc1`, the growth is 90.5%.

On to `CCCCCCC1(C)NCCO1` (stereo unspecified), for which the growth is 103%.

As for `CC[C@]12C=CCN3CC[C@@]4(c5cc(NC(=O)CCC(=O)OCc6cn(Cc7ccc(F)cc7)nn6)c(OC)cc5N(C)[C@H]4[C@@](O)(C(=O)OC)[C@@H]1OC(C)=O)[C@@H]32`, the growth is 95.2%.
